High-throughput results deposited in PubChem by National Center for Advancing Translational Sciences (NCATS).
VP16 counter: Gal4-VP16 reporter inhibition counter-screen; Drosophila S2 Gal4-VP16 UAS-luciferase, luminescence, 20 h; Potency, µM (doses to about 53.6 µM), without a hit: at the top dose activity, negative = inhibition, actives largely listed as inhibitors; hit rate 3.5% among 310,000;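 further: Gal4-VP16 expression switched on by copper sulfate through the metallothionein promoter; potency means the concentration at half of the fitted maximal effect; on the % scale 0 is the no-effect control and ±100 the full control effect; nearly all actives have a fitted effect of over 50% in size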
Giardia killer: kills Giardia lamblia; Giardia lamblia trophozoite viability; activity change, % at 7.66 µM, hits read low; hit rate 0.15% among 340,000; AID 540267; in the data active means activity change below about -80%; inconclusive means between about -30% and that limit;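 further: parasites exposed to compound for two days anaerobically before the ATP read; on the % scale 0 is the no-effect control and ±100 the full control effect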
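Compounds were tested on trophozoites seeded at 100 cells/well and held 48 hrs at 37 deg C anaerobically. An ATP-based luminescent kit measured the remaining live cells.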
ERG-DNA inh: ERG Ets/DNA interaction inhibition; P11308; fluorescence polarization, His-ERG Ets domain / labelled DNA; Potency, µM (doses to about 76.9 µM), inactives show at the highest dose FP activity, negative = inhibition, hits mostly inhibitors; hit rate 0.028% among 370,000; AID 624246; active means well fitted inhibition curve with a large enough effect in the polarisation, with a control signal flat; inconclusive means small, poorly fitted or top-dose-only effect, or effect the other way, or a change in a side signal; inactive means no such curve, though single readings can be large or run the other way; the % refers to the polarisation;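 further: polarization taken with two DNA probes labelled with fluorescein and Texas red; potency means the concentration at half of the fitted maximal effect; % of control where 0% means no effect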
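His-tagged ERG Ets domain (1 uM in the protein solution; 300mM KCl, 50mM Tris-HCl, 1mM EDTA, 1mM DTT, pH 7.5) received compound, then a probe mix of 5 nM fluorescein-DNA and 100nM Texas-615-DNA. Fluorescence polarization was read for both dyes.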
a7 integrin act: activators of alpha7 integrin expression for muscular dystrophy; alpha7betagal myoblasts, beta-gal FDG fluorescence, 48 h; Potency, µM (series often up to 38.3 µM), without a hit: top-dose activation, most hits filed as activators; hit rate 0.064% among 350,000;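 further: potency means the concentration at half of the fitted maximal effect; 100% = response of the positive control SU9516; nearly all actives have a fitted effect of over 60% in size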
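alpha7betagal+/- myoblasts (passage 13, 250/well) treated 48 h at 37C with compounds at 1:260 dilution of DMSO stock. Lysed, then beta-galactosidase activity read as FDG fluorescence (ex 480/em 540) after 30 min, with pre-read for autofluorescence.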
RORg inh: blocks mouse ROR gamma transcriptional activity | Drosophila S2 Gal4-RORgamma UAS-luciferase reporter, 20 h | Potency, µM (top dose mostly 53.6 µM), without a hit: at the top dose activity change, negative = inhibition, hits mostly inhibitors | hit rate 5.4% among 310,000 | AID 2551; further: potency means the concentration at half of the fitted maximal effect; on the % scale 0 is the no-effect control and ±100 the full control effect; nearly all actives have a fitted effect of over 60% in size
Target sequence (P51450 whole entry, looked up, the tested form may be a part): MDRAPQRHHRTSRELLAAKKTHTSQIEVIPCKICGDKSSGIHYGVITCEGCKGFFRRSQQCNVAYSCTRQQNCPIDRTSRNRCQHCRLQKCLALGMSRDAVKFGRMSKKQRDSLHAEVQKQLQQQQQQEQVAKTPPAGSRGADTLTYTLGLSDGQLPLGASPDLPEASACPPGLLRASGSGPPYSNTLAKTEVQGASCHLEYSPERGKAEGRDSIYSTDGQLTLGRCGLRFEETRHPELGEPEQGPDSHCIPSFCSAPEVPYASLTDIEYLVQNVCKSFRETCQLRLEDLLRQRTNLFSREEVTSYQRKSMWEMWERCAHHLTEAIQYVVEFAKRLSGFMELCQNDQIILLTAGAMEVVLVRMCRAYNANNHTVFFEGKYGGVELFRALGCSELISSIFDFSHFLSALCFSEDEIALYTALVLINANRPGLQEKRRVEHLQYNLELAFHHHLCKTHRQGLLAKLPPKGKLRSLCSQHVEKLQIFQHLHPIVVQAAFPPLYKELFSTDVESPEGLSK
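Luciferase reporter read in Schneider cells carrying Gal4-RORγ (mouse) and UAS-Photinus luciferase; cells given compound 1 h before 700 uM copper sulfate induction, then incubated 20 h at ambient temperature.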
Numbers without * were called inactive; ? = inconclusive; . = no result given; [ ] = dose if it differs, or a comment. This excerpt belongs to a sample that is enriched for hits. Unless noted, the call rests on the fitted dose curve; in most records, active means well fitted curve in the direction sought with a large enough effect; inconclusive means small, poorly fitted or top-dose-only effect, or another doubt; inactive means no such curve, though single readings can be large; an effect the other way counts as inactive or inconclusive.

SMILES	VP16 counter	Giardia killer	ERG-DNA inh	a7 integrin act	RORg inh
O=C(NCCc1ccccc1)c1ccc(CSc2nc3ccncc3n2Cc2ccccc2F)cc1	.	.	9.1%	.	.
C=CCNC(=S)/N=c1/ccccn1CCC	?	9.2	-14.0%	-67.7%	5.01µM*
NC(=O)c1ccccc1NS(=O)(=O)c1ccccc1	3.2%	-5.6	-13.0%	18.1%	-2.9%
Cc1cccc(OCC(=O)Nc2c(C)ccc3nsnc23)c1C	.	.	-0.6%	.	.
CCOC(=O)N1CCN(C(=O)CNC(=O)c2ccc(Br)cc2)CC1	-9.9%	-6.7	0.7%	-3.4%	-1.1%
CC(C)(C)c1cc(C(=O)N/N=C/c2ccc(F)cc2)n(-c2ccccc2)n1	13.5%[0.365 µM]	-9.5	-8.0%	-22.1%	53.9%
CCN(CC)S(=O)(=O)c1nnc(NC(=O)COc2cccc(C)c2)s1	.	.	-1.0%	.	.
Cc1cc(C)n(-c2nc(NCC(C)O)c3c4c(sc3n2)COC(C)(C)C4)n1 (centres undefined)	10µM*	-8.9	-6.3%	-18.5%	3.16µM*
NS(=O)(=O)c1ccc(Nc2ncccc2[N+](=O)[O-])cc1	?	-91.0*	-2.3%	5.5%	29.2%
CCOC(=O)N1CCN(C(=S)NC(=O)c2cncc(Br)c2)CC1	2.51µM*	55.9	4.3%	-7.0%	1.12µM*
O=C(CCN1C(=O)C2C3C=CC(C4CC34)C2C1=O)Oc1cccc2cccnc12 (centres undefined)	7.94µM*	-2.2	2.8%	-56.9%	2µM*
CC(=O)n1cc(N(C(=O)CCl)c2ccc(C)cc2)c2ccccc21	?	0.2	-13.2%	-61.2%	11.2µM*
CCOC(=O)C1=C(C)Nc2nnnn2C1c1cccc(OC)c1OC (centres undefined)	2.5%	-3.9	-0.4%	-8.5%	42.5%
CC(=O)NS(=O)(=O)c1ccc(NC(=O)c2ccc3c(c2)OCO3)cc1	0.0%	9.8	1.3%	5.1%	20µM*
CCOC(=O)CC1C(=O)NCCN1C(=S)NC(=O)c1ccc(C)c(Br)c1 (centres undefined)	.	.	.	4.6%	.
O=c1[nH]c(NNC(=S)NCc2ccccc2)nc2c1C1(CCCCC1)Cc1ccccc1-2	2.82µM*	0.4	4.8%	16.9%	2.51µM*
CCN(c1ccccc1)S(=O)(=O)c1ccc(C(=O)Nc2cccc(C)n2)cc1	.	-4.2	-13.9%	-7.2%	.
O=C(NCc1cccc(Cl)c1)c1ccc2c(c1)OCCO2	25.4%	-3.8	1.5%	-0.4%	-1.6%[1.91 µM]
CCCCc1ccc(NC(=S)NCc2cccnc2)cc1	?	-6.3	-5.3%	-31.0%	?
Cc1cccc(C(=O)NNC(=O)c2ccccc2O)c1	?	-26.4	-2.4%	-17.2%	12.6µM*
CC(C)(C)NC(=O)C(=O)NNC(=O)c1cccc(Br)c1	?	-1.2	-2.6%	-0.7%	?
CC(C)c1nc(SCC(=O)Nc2c[nH]c(=O)[nH]c2=O)c2cnn(-c3ccccc3)c2n1	-1.1%	-4.3	7.0%	?	13.7%
CC(C)CC1=NN(C(=O)c2ccncc2)C(O)(C(F)(F)F)C1 (centres undefined)	?	6.0	7.6%	12.6%	-40.9%
Cc1cc(C)c(S(=O)(=O)ON2C(=O)c3ccccc3C2=O)cc1C	15.8µM*	4.9	-5.7%	-22.7%	14.1µM*
COc1cc(N=c2ssnc2Cl)cc(OC)c1	7.08µM*	17.6	-5.2%	-29.8%	3.98µM*
SMILES	VP16 counter	Giardia killer	ERG-DNA inh	a7 integrin act	RORg inh
O=C(Oc1cccc2cccnc12)c1ccc(Br)o1	?	-20.4	-1.7%	14.0%	11.2µM*
C=CCOc1ccccc1CNc1ccc2c(c1)OCCO2	?	2.9	7.4%	-47.6%	4.47µM*
COc1cccc(N=c2oc3ccc(OC)cc3cc2-c2nc3ccccc3[nH]2)c1	-25.9%	-11.3	-6.3%	0.0%	14.1µM*
Cc1cccc(Cn2c(-c3ccccc3)nc3ccccc32)c1	.	.	2.3%	.	.
Cc1cc(N2CCOCC2)ccc1/C=C\[N+](=O)[O-]	10µM*	-3.8	15.1%	-66.9%	6.31µM*
Cc1ccnc(N(C(=O)Nc2ccccc2)C2=NCC(C)(C)S2)c1	?	8.3	-7.1%	0.0%	11.2µM*
Cc1cc(C(=O)CSc2nc3ccccc3[nH]2)c(C)n1Cc1ccco1	15.8µM*	3.7	-9.6%	-44.4%	?
NC(=O)CC(NC(=O)Cc1ccc(Br)cc1)c1ccc(NCc2ccc(F)cc2)c([N+](=O)[O-])c1 (centres undefined)	-2.5%	4.9	-6.4%	-30.0%	-0.6%
CC(=O)c1cccc(NC(=S)NCc2ccco2)c1	0.6%	5.1	-6.2%	-17.9%	-3.6%
CC(=O)Nc1ccc(SCC(CC(C)C)N2CCN(CCc3ccccc3)CCC2=O)cc1 (centres undefined)	-25.4%	6.2	.	.	-9.5%
Cc1cc(C)c2[nH]c(C(=O)Nc3ccc4c(c3)OCO4)cc2c1	-24.5%	-1.8	2.7%	-8.5%	0.398µM*
COc1ccc(C2=N[C@@H](C(C)C)CO2)cc1	16.2%[96.6 µM]	.	.	.	-20.0%[96.6 µM]
C[C@@H]1CN([C@H](C)CO)C(=O)CCCn2cc(nn2)CO[C@H]1CN(C)C(=O)Nc1ccccc1C(F)(F)F	.	.	.	1.6%	.
COc1ccc(OC)c2c1cc(C(=O)N[C@@H](Cc1ccccc1)C(=O)O)n2C	-1.2%	0.1	-0.1%	-1.7%	13.7%
CCn1c(SCc2ccc(Cl)cc2Cl)nc2nc3c(cc2c1=O)CCCC3	6.0%	-1.2	-9.0%	-3.8%[7.66 µM]	7.08µM*
Cc1nn(-c2ccc(N3CCCC3)nn2)c(C)c1CCC(=O)N1CCN(c2ccccc2F)CC1	.	.	-1.0%	.	.
Cn1c(C(=O)N2CCOCC2)cc2c(=O)n3ccccc3nc21	9.9%	-8.5	-4.6%	0.0%	-18.4%
Cc1ccsc1/C=N/NC(=O)c1nnn(-c2nonc2N)c1-c1ccccc1	20µM*	15.9	-2.1%	16.7%	7.08µM*
CC(=O)NC1=CC(=O)c2nonc2C1=O	.	2.7	.	.	.
COc1cc([N+](=O)[O-])ccc1N/C=C/C(=O)c1cccs1	8.91µM*	?	3.2%	-7.9%	8.91µM*
COc1cc(/C=C/C(=O)OCC(=O)c2c[nH]c3ccccc23)ccc1OC(F)F	-1.2%	-17.4	-0.7%	-24.1%	?
Cc1ccc([N+](=O)[O-])cc1NC(=S)NC(=O)c1c(Cl)cnn1C	.	-9.7	7.6%	?	.
O=[N+]([O-])c1ccc(NNS(=O)(=O)c2cc(Cl)ccc2Cl)nc1	?	20.9	19.6%	-38.9%	12.6µM*
O=C(NCc1ccc2[nH]c3c(c2c1)CCCC3)c1ccc(S(=O)(=O)N2CCCC2)cc1	8.8%	-23.6	1.6%	1.0%	?
COc1cccc(-c2c(C(=O)N/N=C/c3ccsc3)nnn2-c2nonc2N)c1	?	-13.7	-5.6%	13.0%	-20.3%
COc1cccc(-c2csc(N3CCN(C(=S)Nc4ccc(Cl)cc4)CC3)n2)c1	?	-1.9	.	-36.0%	?
CCNc1nc(NCC)nc(N(C)/N=C/c2ccco2)n1	20µM*	-11.4	?	-4.4%	3.55µM*
